VDR inh: inhibitors of human vitamin D receptor. VDR-SRC2-3 peptide fluorescence polarization, 2 h. Potency, µM, for inactives: max response, negative = inhibition, actives largely listed as inhibitors. hit rate 0.93% among 400,000; further: potency means the concentration at half of the fitted maximal effect; on the % scale 0 is the no-effect control and ±100 the full control effect
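Compounds are added to VDR with labelled SRC2-3 coactivator peptide and held 2 h at room temperature. Inhibition of the VDR–peptide interaction is then read as a change in fluorescence polarization.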
JMJD2E inh: inhibitors of human JMJD2E histone demethylase. B2RXH2. JMJD2E catalytic domain, FDH-coupled NADH fluorescence (FDH is formaldehyde dehydrogenase). hit rate 1.6% among 230,000. Potency, µM (top dose mostly 57.1 µM), for the others: at the highest dose activity change, negative = inhibition, usual class: inhibitors; active means well fitted inhibition curve with a large enough effect, not every such curve was filed as active; inconclusive means small, poorly fitted or top-dose-only effect, or another doubt; inactive means no such curve, though single readings can be large or run the other way;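 further: potency means the concentration at half of the fitted maximal effect; 0% = wells with enzyme and -100% = buffer wells without enzyme; nearly all actives have a fitted effect of over 50% in size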
HTT ATP protect: cytoprotection in Huntington HTT-Q103 PC12 cell model; PC12 HTT-Q103 induced, cytoprotection, ATP luminescence, 40 h; Potency, µM (top dose mostly 56.4 µM), without a hit: cytoprotection (ATP increase), most hits filed as activators; hit rate 0.14% among 230,000; AID 1471; further: potency means the concentration at half of the fitted maximal effect; % of control where 0% means no effect; nearly all actives have a fitted effect of over 45% in size
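Quantitative HTS on tebufenozide-induced (100 nM) PC12 cells expressing HTTQ103 exon 1–GFP; compounds tested as a concentration series; survival measured via cellular ATP.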
RGS12 GoLoco inh: RGS12 GoLoco-Gai1 interaction inhibition; P63096; Gai1:RGS12 GoLoco peptide FP, rhodamine, 10 min; Potency, µM (highest dose often 61.6 µM), without a hit: at the top dose activity, negative = inhibition, most hits filed as inhibitors; hit rate 0.44% among 230,000; AID 880; active means well fitted inhibition curve with a large enough effect, not every such curve was filed as active; inactive means no such curve, though single readings can be large or run the other way; further: potency means the concentration at half of the fitted maximal effect; on the % scale 0 is the no-effect control and ±100 the full control effect; nearly all actives have a fitted effect of over 30% in size
Target sequence (P63096 whole entry, looked up): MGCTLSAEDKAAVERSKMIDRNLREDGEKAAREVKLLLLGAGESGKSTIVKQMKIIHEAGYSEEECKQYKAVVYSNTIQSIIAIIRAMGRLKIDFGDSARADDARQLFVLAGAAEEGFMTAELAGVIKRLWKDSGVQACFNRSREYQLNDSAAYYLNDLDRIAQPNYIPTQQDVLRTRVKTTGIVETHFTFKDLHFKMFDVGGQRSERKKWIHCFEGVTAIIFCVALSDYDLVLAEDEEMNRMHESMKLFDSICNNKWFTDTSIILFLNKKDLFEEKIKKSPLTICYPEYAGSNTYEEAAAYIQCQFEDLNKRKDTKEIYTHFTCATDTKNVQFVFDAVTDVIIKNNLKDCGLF
FBPA coupling cs: counter-screen for Giardia aldolase inhibitors: coupling enzyme system; activity change, negative = inhibition, % at 58.2 µM, hits read low; coupling enzyme system counterscreen, AmpLite Red fluorescence; hit rate 0.67% among 290,000; AID 2472; in the data active means activity change below about -30%; further: on the % scale 0 is the no-effect control and ±100 the full control effect
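Fluorescence at 525 nm excitation and 598 nm emission measured inhibition of the coupled detection system without aldolase. Compounds (at 57.5 uM final) were preincubated 10 min at room temperature with coupling enzyme reagent before a 20 min substrate/AmpLite Red step.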
HttQ103 aggreg: inhibitors of mutant huntingtin aggregate formation in PC12 cells. PC12 HttQ103-GFP aggregates, Acumen cytometry, 40 h. Potency, µM (highest dose often 46.1 µM), for inactives: top-dose activity change, negative = inhibition, most hits filed as inhibitors. hit rate 1.1% among 220,000. AID 1688; further: potency means the concentration at half of the fitted maximal effect; on the % scale 0 is the no-effect control and ±100 the full control effect; nearly all actives have a fitted effect of over 60% in size
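Steps: seed 1500 PC12 HTTQ103-GFP cells/well; add tebufenozide, 100 nM final; add compound titration; add ATPLite reagent; quantify GFP aggregates by laser scanning cytometry.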
* = called active by the depositor; ? = inconclusive; . = no result shown; [ ] = remark or other dose. A selection: hits, their analogues and other compounds. The true share with any hit is near 2.3%. Unless noted, the call rests on the fitted dose curve; in most records, active means well fitted curve in the direction sought with a large enough effect; inconclusive means small, poorly fitted or top-dose-only effect, or another doubt; inactive means no such curve, though single readings can be large; an effect the other way counts as inactive or inconclusive.

SMILES	VDR inh	JMJD2E inh	HTT ATP protect	RGS12 GoLoco inh	FBPA coupling cs	HttQ103 aggreg
COc1ccc(N2CCN(C(=O)c3ccccc3NS(=O)(=O)c3ccc(C)cc3)CC2)cc1	-11%	.	.	.	.	.
O=C(NCc1ccncc1)c1ccc(OCc2ccccc2)cc1	-3%	.	.	.	.	.
COc1ccc(NC(=O)CCl)cn1	.	?	-13%[10 µM]	-57%	-40*	13%[9.22 µM]
Cn1c(=O)c2[nH]c(Br)nc2n(C)c1=O	2%	.	-2%	.	.	-3%
CCOC(=O)N1CCN(S(=O)(=O)c2ccc(C(=O)NNc3nc4cc(C)cc(C)c4s3)cc2)CC1	-1%	25µM*	.	-4%	3	?
CCN(CC)Cc1c(O)c(Cl)cc2c(C)cc(=O)oc12	-5%	?	3%[10 µM]	16µM*	2	7%
COc1cccc(/C=N/NC(=S)Nc2cccc(S(=O)(=O)N(C)C)c2)c1	79µM*	0%	-21%[10 µM]	-34%	-10	1%[9.22 µM]
CCOC(=O)C1CCN(C(=O)Nc2ccc3nc(-c4ccco4)c(-c4ccco4)nc3c2)CC1	?	?	-14%	12%	-45*	18%
Cc1ccc(N=Nc2[nH]c3ccccc3c2O)cc1	-21%	-4%	-11%[10 µM]	13µM*	-5	-9%
CC(=O)OCC1=C(C(=O)O)N2C(=O)C(NC(=O)c3ccc(COc4ccc(Cl)cc4)o3)C2SC1 (stereo unspecified)	45µM*	1%	-12%	87%	1	-3%
CCOc1ccc2c(c1)C(NC(C)=O)C(=O)N2CCN1CCOCC1 (stereo unspecified)	79µM*	.	.	.	1	.
NC(=S)n1[nH]c(-c2ccc([N+](=O)[O-])cc2)c(N=Nc2cccc([N+](=O)[O-])c2)c1=O	?	?	-121%	5%	5	13µM*
Fc1ccc(C(c2nnnn2C2CCCC2)N(Cc2ccco2)CC2CCCO2)cc1 (stereo unspecified)	-5%	0%	-8%	4%	1	-13%
COc1cccc([C@@H]2CC=C(C(=O)O)[C@H](c3ccc(Br)cc3)N2S(=O)(=O)c2ccc(C)cc2)c1	-4%	.	.	.	.	.
C=CCN(C(=O)CCC(=O)Nc1cc(C)on1)C(C(=O)NC(C)(C)CC)c1cccc(OC)c1OC (stereo unspecified)	11%	.	.	.	1	.
COc1ccc([C@@H]2OC[C@]3(COC(C)=O)[C@H](C)C=C(C)[C@@H]2[C@H]3C)cc1	.	.	2%	.	.	.
Cc1ccc(OCC(=O)N2CCc3ccccc3C2)c([N+](=O)[O-])n1	-1%	-8%	-59%	4%	-1	-6%
Cc1cccc(-n2ncc3c(NC(C)C)ncnc32)c1	-2%	?	-41%[10 µM]	3%	0	11µM*
O=c1c2ccccc2nc2n1CCC2	-24%	8.9µM*	1%	-2%	4	17%
Oc1c(C=NCc2ccccc2)sc2ccccc12	-6%	-8%	18%[10 µM]	10%	-2	16%[9.22 µM]
Cc1ccc(S(=O)(=O)Nc2c(O)ccc3ccccc23)cc1	32µM*	.	.	.	.	.
O=C(Nc1cccc(Cl)c1)N1CCCC1	18µM*	7%	23%	4%	-3	-22%
COC(=O)C(C)N1C(=O)S/C(=C\c2ccc(-c3ccc(C(=O)O)cc3C)o2)C1=O (stereo unspecified)	22µM*	.	.	.	5	.
CCC(=O)N1CCc2cc(S(=O)(=O)N(C)c3cccc(C)c3)ccc21	-11%	.	.	.	.	.
O=c1c2ccccc2nc(N/N=C/c2ccc(O)cc2)n1O	0%	?	-10%[10 µM]	-4%	-1	9%
SMILES	VDR inh	JMJD2E inh	HTT ATP protect	RGS12 GoLoco inh	FBPA coupling cs	HttQ103 aggreg
Cc1ccc(N2CCn3c2nc2c3c(=O)n(CCc3ccccc3)c(=O)n2C)cc1	.	.	-4%[0.074 µM]	.	.	.
Cc1csc(NC(=O)C2CC(=O)N(Cc3ccco3)C2)n1 (stereo unspecified)	-8%	1%	1.1µM*	8%	-6	0.63µM*
CCOc1cc(N2CCOCC2)c(OCC)cc1NC(=O)CN1CCSC1=O	3%	.	.	.	.	.
CC(C)(C)n1nnnc1C(c1ccc(C(F)(F)F)cc1)N(Cc1ccc(F)cc1)Cc1ccco1 (stereo unspecified)	-6%	-7%	-17%[10 µM]	5%	-2	16µM*
Cc1oc(-c2ccccc2Cl)nc1CN1CCCCC1c1cccnc1 (stereo unspecified)	2%	22µM*	2%[10 µM]	22%	-3	3%[9.22 µM]
CS(=O)(=O)N1CCC2(CC1)CN(c1ccc(-c3ccccc3)cc1)C2	5%	.	-8%	-6%	0	.

High-throughput results: PubChem, National Center for Advancing Translational Sciences (NCATS)
